From PubChem
Compounds with a hit are over-represented: about 7.9% of the library has one in this group of screens.
MCF10A rerep: A quantitative high throughput screen for small molecules that induce DNA re-replication in MCF 10a normal breast cells. Potency, µM (highest dose often 46.1 µM), without a hit: at the highest dose activity, positive = re-replication, actives largely listed as activators. actives 2.9% (n = 350,000). MCF 10A DNA re-replication, Hoechst nuclear intensity, 48 h; note: % of control where 0% means no effect; nearly all actives have a fitted effect of over 50% in size
HT1080 IDH1KD tx: qHTS for induction of synthetic lethality in tumor cells producing 2HG: qHTS for the HT-1080-IDH1KD cell line | HT-1080 IDH1 knockdown viability, ATP luminescence, 48 h | Potency, µM (doses to about 46.1 µM), without a hit: top-dose activity, negative = toxicity, actives largely listed as cytotoxic | actives 2% (n = 360,000);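 note: 0% = DMSO wells and -100% = cell-free medium wells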
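Luminescent ATP read-out (CellTiter-Glo, 10 min at room temperature) after 48 h compound exposure at 37 °C gave viability of IDH1-knockdown HT-1080 cells. Activity was normalised to DMSO and cell-free wells, then fitted as concentration-response curves.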
KB-3-1 tox: qHTS assay for MDR1-selective chemotherapeutics: Primary screen using the parental adenocarcinoma cell KB-3-1. actives 1.4% (n = 400,000). AID 1347075, 2019. Potency, µM (titrated, usually from 46.1 µM), hits mostly cytotoxic. KB-3-1 viability, CellTiter-Glo ATP luminescence, 72 h; note: % is set by controls: 0 for no effect and ±100 for the full control effect; nearly all actives have a fitted effect of over 60% in size
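Viability of parental KB-3-1 cells, measured by CellTiter-Glo luminescence, followed a 72 h incubation at 37 °C with pinned compounds in phenol-red-free DMEM containing 10% FBS.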
KB-V1 MDR tox: qHTS assay for MDR1-selective chemotherapeutics: Primary screen using the drug-selected MDR subline cells KB-V1; Potency, µM (doses to about 46.1 µM), hits mostly cytotoxic; AID 1347076, 2019; KB-V1 MDR cells viability, CellTiter-Glo, 72 h; actives 3.4% (n = 400,000); note: % is set by controls: 0 for no effect and ±100 for the full control effect; nearly all actives have a fitted effect of over 60% in size
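Cells of the MDR subline KB-V1 are plated, dosed with compound at multiple concentrations, and incubated 72 h at 37 degrees C; CellTiter-Glo is then added and luminescence read after 10 min.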
HT1080-NT tox: qHTS for induction of synthetic lethality in tumor cells producing 2HG: qHTS for the HT-1080-NT fibrosarcoma cell line; actives 1.6% (n = 360,000); Potency, µM (top dose mostly 46.1 µM), inactives show top-dose activity, negative = less viability, most hits filed as cytotoxic; HT-1080-NT fibrosarcoma viability, CellTiter-Glo ATP luminescence, 48 h; AID 686970, 2013;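 note: NT is the 2HG producing partner of a matched IDH1 knockdown line; 0% = DMSO-treated cells and -100% = media-only wells without cells; nearly all actives have a fitted effect of over 55% in size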
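A 48-hour cytotoxicity screen used HT-1080-NT cells plated 2 hours before compound delivery. ATP-based CellTiter-Glo luminescence measured viability, normalized to DMSO and no-cell controls.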
SW480 rereplic: A quantitative high throughput screen for small molecules that induce DNA re-replication in SW480 colon adenocarcinoma cells; Potency, µM (titrated, usually from 46.1 µM), inactives show at the highest dose re-replication activation, usual class: activators; actives 1.8% (n = 340,000); SW480 DNA re-replication, Hoechst DNA content imaging, 48 h; note: % of control where 0% means no effect; nearly all actives have a fitted effect of over 55% in size
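Image-based read-out: total Hoechst fluorescence of nuclei (405 nm excitation, 500-530 nm emission), with hits raising the fraction of high-intensity nuclei. SW480 colon cells incubated 48 hr with compounds at 37 C.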
The depositor's hits bear a star; i = inactive; ? = inconclusive; / = no result shown; [ ] = dose if it differs, or a comment. Calls come from the whole dose curve; as a rule, active = well fitted curve in the direction sought with a large enough effect; inconclusive = small, poorly fitted or top-dose-only effect, or another doubt; inactive = no such curve, though single readings can be large; an effect the other way counts as inactive or inconclusive. Potency is the fitted concentration of half-maximal effect.

SMILES | MCF10A rerep | HT1080 IDH1KD tx | KB-3-1 tox | KB-V1 MDR tox | HT1080-NT tox | SW480 rereplic
FC(F)Oc1ccc(C2=Nn3c(nnc3-c3ccccc3Cl)SC2)cc1OCC1CC1 | 1% | / | i | i | / | -2%
O=C(NCCO)c1cc2c(s1)CCC2 | 0.25µM* | -2% | i | i | -21% | ?
CC(O)(c1cccc(F)c1)c1nc(-c2cccc(C(F)(F)F)c2)cs1 (stereo not given) | / | ? | i | i | 21µM* | /
CCCCCCCCCCCCCCCC[N+](C)(C)Cc1ccccc1 | 13µM* | / | / | / | / | ?
Cn1c(=O)c2nc(NCc3ccccc3)sc2n(C)c1=O | -4% | 3% | i | i | 3% | -8%
Cc1cc(C)c(NC(=O)CSc2nnc(-c3ccncc3)n2Cc2ccco2)c(Cl)c1 | 0% | 2% | ? | 23µM* | 0% | -4%
COc1cc(/C=C/c2onc(C)c2[N+](=O)[O-])cc(OC)c1OC | 1% | 11% | i | i | -1% | -10%
O=C(C/C=N\O)Nc1ccc(Oc2ccccc2)cc1 | 20% | -3% | i | i | -4% | 17%
O=C(Nc1cccc(Cl)c1)c1ccc(NCC2CCCO2)c([N+](=O)[O-])c1 (stereo not given) | 19% | 0% | i | i | -6% | -89%
Cc1nn(Cc2ccc(Cl)cc2)c(C)c1NC(=O)CSc1nc2c(c(C(F)(F)F)n1)CCc1ccccc1-2 | ? | 2% | i | 8.2µM* | 3% | ?
S=P(N1CC1)(N1CC1)N1CC1 | ? | -1% | i | i | 23% | 2.1µM*
COc1ccc(/C=N/NC(=O)c2ccc(CN3c4cccc5cccc(c45)S3(=O)=O)cc2)cc1 | 16% | -4% | i | i | -3% | 1%
C=C(C)Cn1c(-c2ccccc2)nc2ccccc21 | 14% | -13% | i | ? | 2% | 3%
CCOC(=O)c1c(C)[nH]c(-c2csc(C)n2)c1C | 2% | -18% | i | ? | 0% | -2%
COc1ccc(-n2cc(-c3ccccc3)c3c(N4CC(C)OC(C)C4)ncnc32)cc1 (stereo not given) | 23µM* | 23µM* | i | ? | ? | 15%
CCOc1ccc(S(=O)(=O)Nc2ccccc2C(=O)Nc2ccccc2N2CCOCC2)cc1 | 4% | -2% | i | i | -1% | -5%
O=C(c1cccc([N+](=O)[O-])c1)N1CCN(C/C=C/c2ccccc2)CC1 | 2% | -12% | i | ? | -1% | -1%
COc1ccccc1N(C)S(=O)(=O)c1ccc(C(=O)N(C)Cc2ccc(Cl)s2)cc1 | 26µM* | -12% | / | / | -9% | 3%
COc1cc(N/N=C(\C)c2ccc(N)cc2)nc(-c2ccccc2)n1 | 18µM* | -25% | i | i | -2% | 3%
COc1ccc(C2CC(c3ccccc3OC(C)=O)=NN2C(=O)/C=C/c2ccccc2)cc1 (stereo not given) | 9% | -23% | i | i | -1% | 1%
Oc1ccc(/C=N/Nc2ccnc3cc(Cl)ccc23)cc1O | 23% | ? | i | i | ? | 16µM*
CCCC[C@H]1COCCS(=O)(=O)N1Cc1ccc(C)cc1 | -1% | -6% | 16µM* | 16µM* | -2% | -5%
Cn1cc(C(=O)N/N=C/c2ccc(Br)c([N+](=O)[O-])c2)c2ccccc21 | -10% | -2% | 16µM* | i | 14% | ?
CCOC(=O)N1CCN(c2c(-c3ccccc3)c3cc(Cl)ccc3[nH]c2=O)CC1 | -3% | 2% | ? | 9.2µM* | 16% | -4%
CCOC(=O)CSc1nc(C2CC2)cc(-c2ccc(Cl)cc2)c1C#N | 26% | 3% | i | 21µM* | 6% | -49%
SMILES | MCF10A rerep | HT1080 IDH1KD tx | KB-3-1 tox | KB-V1 MDR tox | HT1080-NT tox | SW480 rereplic
CCN(CC)c1ccc2c(C)c(Cl)c(=O)oc2c1 | 4.1µM* | -4% | i | i | -12% | ?
CC(=O)Nc1cccc(-c2ccnc3c2CC(C(=O)Nc2ccc(F)c(Cl)c2)O3)c1 (stereo not given) | / | ? | i | i | ? | /
Cc1cc(N2CCN(C(c3ccccc3)c3ccccc3)CC2)n2ncnc2n1 | ? | -1% | i | ? | 1% | -10%
CCCc1nc2c(Cl)cc(C(F)(F)F)cn2c1Cc1ccc(OC)cc1C | / | -12% | i | ? | -25% | /
CC(C)N=c1scc(-c2cccs2)n1/N=C/c1ccc(O)c(O)c1O | ? | 16µM* | ? | i | ? | ?
COc1cccc(CNCCc2c[nH]c3ccccc23)c1OCc1ccccc1 | ? | 16µM* | ? | ? | 21µM* | ?
NC(=O)C1CCN(C2=C(Cl)C(=O)c3ccccc3C2=O)CC1 | 13µM* | 21µM* | ? | ? | ? | ?
CC1CCN(C(=O)CSc2ccc(-c3ccc(F)cc3)nn2)CC1 | 20% | -1% | ? | 16µM* | 1% | -2%
Cc1cccc(NC(=O)CCc2ccc(N3C(N)=NC(N)=NC3(C)C)cc2)c1 | / | 0.46µM* | i | ? | 1µM* | /
Cc1ccc(-c2c[n+](Cc3cccc(Cl)c3)c3n2CCC3)cc1 | 9% | ? | 8.2µM* | i | ? | -5%
O=C(Nc1nccs1)c1nc(-c2ccccc2)n(-c2ccccc2)n1 | 16% | 1% | i | i | 0% | -5%
COc1cc2c(cc1OC)C(COc1ccc3c(C)cc(=O)oc3c1)N(C(=O)c1cccc(OC)c1OC)CC2 (stereo not given) | / | / | i | i | / | /
Cc1cccc(N/N=C(\C(N)=O)C2=NC(C)(C)Cc3ccccc32)c1 | 12µM* | ? | 16µM* | 23µM* | ? | 16%
COc1ccc(CCNC(=O)Nc2nc(C(N)CCc3ccccc3)cs2)cc1OC (stereo not given) | / | ? | i | i | 16µM* | /
Cc1ccc(C(=O)N2CCN(c3ncccn3)CC2)cc1 | 9% | 10% | i | i | 17% | -6%
CCN(CC)CCOc1ccccc1C(=O)CCc1ccccc1 | -3% | / | / | / | / | 1%
Cc1c(Cl)c([N+](=O)[O-])nn1CC(=O)NC(C)C1CC2CCC1C2 (stereo not given) | 26% | -6% | 23µM* | i | -3% | -2%
Cc1ccc(OCCNS(=O)(=O)c2ccc(N3CCCC3=O)cc2)cc1 | 3% | -6% | i | i | -8% | -4%
